# Source: PubChem BioAssay
# Calls of active or inactive are those of the source.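 How the source made its calls, unless noted: active means visually confirmed hit in the image check and inhibition above 20%; inconclusive means visually confirmed hit but inhibition not above 20%; inactive means no visual hit in the image check.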
# What was measured:
# [1] = inhibitors of TNFa-induced NFkB p65 translocation, primary screen, imaging, HUVEC, MLSMR starter and 10KST1 sets (AID 438;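 active means inhibition above 20% together with a positive visual image hit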;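 further: compound added about 3h40 before a 20 min TNFalpha stimulation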;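 on inhibition: signal is the nuclear over cytoplasmic p65 intensity ratio per well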); details: HUVEC TNFa-induced p65 nuclear translocation; cell count: measured here: nuclei count (cytotoxicity indicator), at 2.08 µM; inhibition: at 2 µM, stronger effect = higher value, 0% TNFa-plus-vehicle, 100% no-TNFa wells
# [2] = inhibitors of mutant huntingtin aggregation, primary screen, imaging, exon1htt(103Q)mCFP cells, high-content imaging (AID 483;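 active means visual image review flags a hit and inhibition of aggregation exceeds 20%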;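 further: compound exposure lasted 3 days before fixation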;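 on nuclei count: percent of the per-plate median nuclei count of sample wells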); details: exon1htt(103Q)mCFP cell line, aggregate imaging, at 2 µM; inhibition of aggregation: stronger effect = higher value; nuclei count: measured here: cell count, toxicity
# [3] = inhibitors of E-selectin induction by TNFa, primary screen, imaging, HUVEC, immunofluorescence, MLSMR starter and 10KST1 sets (AID 487); details: HUVEC TNFalpha-induced E-selectin immunofluorescence imaging, at 2 µM; inhibition: stronger effect = higher value; nuclei count: measured here: cell number, toxicity;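 on inhibition: signal is fraction of cell area covered by stained E-selectin grains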;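 on nuclei count: 100% = median nuclei count of all wells on the same plate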
# [4] = molecular target: Voltage-gated potassium channel subunit beta-2 (Rattus norvegicus) (UniProt P62483); test: KvBeta enzyme negative modulators, primary screen, biochemical, NADPH fluorescence (AID 622;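 active means fluorescence slope higher than the sample average by over 3 SD, cut at about -0.22 in these data, passing the limit was not always enough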;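 further: slope of raw intensity against log time taken from 70 to 1610 s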); details: recombinant KvBeta, 4-cyanobenzaldehyde reduction, at 10 µM, stronger effect = higher value
# [5] = molecular target: Voltage-gated potassium channel subunit beta-2 (Rattus norvegicus) (UniProt P62483); test: KvBeta positive modulators, primary screen, biochemical, NADPH fluorescence (AID 623;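 active means NADPH fluorescence slope more negative than the mean of all samples by about 3 SD, 99.7% confidence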;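 further: fluorescence intensity change per second fitted from 20 to 320 s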); details: Recombinant KvBeta, NADPH fluorescence decrease slope, 10 min; at 10 µM; stronger effect = lower value
# [6] = molecular target: Alpha-2C adrenergic receptor (Homo sapiens) (UniProt P18825); test: modulators of alpha2C/GIRK thallium flux, primary screen, cell-based, HEK293 alpha2C/GIRK1/2 (AID 624;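 active means fluorescence slope after compound addition differing from the mean of all screened samples at 99.7% confidence, in either direction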;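 further: slope of fluorescence ratio to pre-addition baseline per second over 15 to 24 s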); details: thallium flux BTC fluorescence, at 10 µM, actives lie on both sides
# [7] = inhibitors of Sendai virus-induced IRF3 signaling, primary screen, TLR/RLR signaling modifier project, cell-based, Sendai virus stimulus, luciferase, 10K MLSCN set (AID 602276;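 active means inhibition at or above 50% at 10 µM; inactive means inhibition below 50%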;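 further: firefly luciferase from ISG56 promoter only with Renilla not read in this screen; 0% = Sendai virus plus DMSO and 100% = medium plus DMSO without virus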); details: HEK293 RL24 IRF3 luciferase reporter, at 10 µM, stronger effect = higher value
# [8] = inhibitors of poly I:C-induced TLR3 signaling, primary screen, cell-based, poly I:C stimulus, luciferase, 10K MLSCN set (AID 602277;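 active means inhibition of the reporter signal at or above 50%; inactive means inhibition below 50%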); details: HEK293-TLR3 RL24 IRF3 luciferase reporter, at 10 µM, stronger effect = higher value
# Alpha-2C adrenergic receptor (Homo sapiens), sequence (P18825 whole entry, looked up): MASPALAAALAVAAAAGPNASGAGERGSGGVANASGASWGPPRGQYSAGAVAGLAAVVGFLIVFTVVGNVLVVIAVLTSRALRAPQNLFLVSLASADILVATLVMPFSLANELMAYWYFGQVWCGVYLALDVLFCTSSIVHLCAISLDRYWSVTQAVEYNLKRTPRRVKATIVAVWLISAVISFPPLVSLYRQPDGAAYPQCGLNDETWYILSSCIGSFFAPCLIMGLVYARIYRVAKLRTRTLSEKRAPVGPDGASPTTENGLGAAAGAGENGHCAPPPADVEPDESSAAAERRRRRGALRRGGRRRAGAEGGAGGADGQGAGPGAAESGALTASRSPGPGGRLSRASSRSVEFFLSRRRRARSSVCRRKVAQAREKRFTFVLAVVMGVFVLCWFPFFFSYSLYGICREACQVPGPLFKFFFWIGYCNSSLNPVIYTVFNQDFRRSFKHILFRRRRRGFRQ
# Voltage-gated potassium channel subunit beta-2 (Rattus norvegicus), sequence (P62483 whole entry, looked up): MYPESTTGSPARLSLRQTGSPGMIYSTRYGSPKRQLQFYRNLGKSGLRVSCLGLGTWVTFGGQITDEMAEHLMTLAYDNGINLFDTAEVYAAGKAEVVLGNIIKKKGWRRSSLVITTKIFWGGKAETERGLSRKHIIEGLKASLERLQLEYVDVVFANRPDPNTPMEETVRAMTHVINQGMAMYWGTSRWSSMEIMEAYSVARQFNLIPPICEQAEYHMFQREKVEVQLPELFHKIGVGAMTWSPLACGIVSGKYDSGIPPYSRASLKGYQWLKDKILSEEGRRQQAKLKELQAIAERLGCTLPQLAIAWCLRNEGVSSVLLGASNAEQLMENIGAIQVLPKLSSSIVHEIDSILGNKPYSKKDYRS
Compound,cell count [1],inhibition [1],inhibition of aggregation [2],nuclei count [2],inhibition [3],nuclei count [3],fluorescence slope [4],NADPH fluorescence slope [5],slope [6],inhibition [7],inhibition [8]
c1ccc2c(c1)nc(NC1CCCCC1)c1nncn12,446,-0.5% (inactive),11.8% (inactive),55.9%,-47.5% (inactive),113%,-0.595 (inactive),-1.7e-05 (inactive),0.0061 (inactive),0.474% (inactive),32.3% (inactive)
CCCOC(=O)c1[nH]c2c(c1C)C(=O)CC(c1cc(OC)c(OC)c(OC)c1)C2 (stereo not drawn),803,1.2% (inactive),2.2% (inactive),114%,-90.3% (inactive),118%,-0.567 (inactive),-2.6e-05 (inactive),0.00599 (inactive),0.863% (inactive),-18.2% (inactive)
CCOc1cc(-c2nc(-c3ccccc3OC)no2)cc(OCC)c1OCC,575,7.7% (inactive),0.8% (inactive),98.3%,-68.3% (inactive),109%,-0.605 (inactive),-4.7e-05 (inactive),0.00447 (inactive),11.5% (inactive),12.6% (inactive)
COc1ccc(-n2c(=O)c3c4c(sc3n3cnnc23)CC(C)CC4)cc1 (stereo not drawn),370,0.2% (inactive),-5.1% (inactive),80.3%,-108% (inactive),116%,-0.46 (inactive),-4.9e-05 (inactive),0.00768 (inactive),23.9% (inactive),2.31% (inactive)
O=C(CSc1nc(-c2ccccc2)cs1)NC(=O)NCc1ccco1,355,-1.1% (inactive),1% (inactive),75.7%,-105% (inactive),125%,-0.429 (inactive),3.1e-06 (inactive),0.00572 (inactive),18.5% (inactive),3.13% (inactive)
O=C(CSCCSCC(=O)c1ccco1)c1ccco1,594,-6.1% (inactive),-12% (inactive),84.7%,-44.4% (inactive),138%,-0.421 (inactive),-6.5e-05 (inactive),0.00644 (inactive),7.09% (inactive),7.22% (inactive)
O=C(NCCN1C(=O)C2C3C=CC(C3)C2C1=O)Nc1ccccn1 (stereo not drawn),635,0.8% (inactive),12.9% (inactive),72.4%,-12.9% (inactive),108%,-0.603 (inactive),1.9e-05 (inactive),0.00714 (inactive),7.16% (inactive),16.9% (inactive)
COc1ccc(Nc2ncnc3c2cnn3-c2ccccc2)cc1OC,761,-15.1% (inactive),-26.1% (inactive),84.3%,-10% (inactive),103%,-0.366 (inactive),1.2e-05 (inactive),0.00554 (inactive),-10.2% (inactive),-29.8% (inactive)
O=C(c1cccc(C(=O)N2CCN(c3ccccc3)CC2)c1)N1CCN(c2ccccc2)CC1,667,-2.6% (inactive),1.8% (inactive),98.6%,-86.1% (inactive),112%,-0.456 (inactive),3e-05 (inactive),0.00517 (inactive),4.89% (inactive),-1.16% (inactive)
CCOc1ccc(C(=O)CN2CCN(S(=O)(=O)c3ccc(OC)cc3)CC2)cc1,599,-2.9% (inactive),-3.6% (inactive),106%,-29.2% (inactive),92.2%,-0.391 (inactive),-4.7e-05 (inactive),0.00338 (inactive),-2.61% (inactive),21.2% (inactive)
Cn1cc(C(=O)c2ccc(F)cc2)cc1-c1nc2ccccc2n1C,357,-6.3% (inactive),23.1% (inactive),86.8%,5.7% (inactive),83%,-0.59 (inactive),-4.1e-05 (inactive),0.0041 (inactive),3.11% (inactive),-17.9% (inactive)
COc1ccccc1NC(=O)c1cc2n(n1)C(C(F)(F)F)CC(c1ccc3c(c1)OCO3)N2 (stereo not drawn),479,2.4% (inactive),5.1% (inactive),109%,-14.9% (inactive),110%,-0.629 (inactive),6.1e-06 (inactive),0.00604 (inactive),-5.6% (inactive),-16.2% (inactive)
Cn1c(=O)c2c(nc(SCCCC#N)n2Cc2ccccc2F)n(C)c1=O,601,4.5% (inactive),-13.6% (inactive),109%,-51% (inactive),119%,-0.416 (inactive),-2.8e-05 (inactive),0.00541 (inactive),12.9% (inactive),36.5% (inactive)
CN(C)CCCN1C(=O)c2oc3ccccc3c(=O)c2C1c1cccs1 (stereo not drawn),665,-1.2% (inactive),-8.2% (inactive),107%,-25.6% (inactive),132%,-0.443 (inactive),4e-06 (inactive),0.00339 (inactive),7.52% (inactive),8.07% (inactive)
Cn1cc(Cl)c(C(=O)NC2CCCC2)n1,452,-8.5% (inactive),26.8% (inactive),64.4%,-25.2% (inactive),104%,-0.594 (inactive),-3.1e-05 (inactive),0.00694 (inactive),-2.09% (inactive),4.05% (inactive)
O=C1Nc2ccccc2OC1CC(=O)N1CCCC1 (stereo not drawn),491,-6.6% (inactive),44.6% (active),80.1%,-105% (inactive),115%,-0.522 (inactive),-1.3e-05 (inactive),0.00582 (inactive),6.75% (inactive),28.5% (inactive)
Cc1ccc(C)c(NS(=O)(=O)c2ccc(NC(=O)c3ccco3)cc2)c1,476,13.3% (inactive),4.7% (inactive),111%,-15.1% (inactive),109%,-0.335 (inactive),-3.2e-05 (inactive),0.00608 (inactive),0.316% (inactive),11.1% (inactive)
O=C(c1ccccc1F)N1CCN(Cc2cccc(Cl)c2)CC1,649,3% (inactive),10.9% (inactive),99.3%,-3.6% (inactive),98.3%,-0.654 (inactive),1.7e-05 (inactive),0.00876 (inactive),9.77% (inactive),10.5% (inactive)
COc1ccccc1NC(=O)CSc1nnnn1-c1ccc2c(c1)OCO2,349,-9.4% (inactive),21.1% (inactive),88.6%,-122% (inactive),104%,-0.487 (inactive),3.9e-05 (inactive),0.00668 (inactive),12.2% (inactive),26.1% (inactive)
CCOCCc1nnc(NC(=O)c2ccc(OC)c(OC)c2)s1,578,9.1% (inactive),-18.6% (inactive),97.6%,-94.6% (inactive),154%,-0.515 (inactive),-4.8e-05 (inactive),0.00549 (inactive),14.1% (inactive),20% (inactive)
Cc1cc(C)cc(NC(=O)C2CCCN(c3nccc(C)n3)C2)c1 (stereo not drawn),373,-6% (inactive),-20.4% (inactive),115%,-57.3% (inactive),117%,-0.463 (inactive),-8.4e-05 (inactive),0.00586 (inactive),9.71% (inactive),18.5% (inactive)
CCOC(=O)c1ccccc1NC(=O)c1ccc(NS(C)(=O)=O)cc1,485,-2.2% (inactive),10.4% (inactive),90.2%,26.8% (inactive),86%,-0.473 (inactive),-6e-06 (inactive),0.00606 (inactive),6.8% (inactive),11.4% (inactive)
COc1ccc(NC(=O)C2CCCN2S(=O)(=O)c2cccc3cccnc23)c(OC)c1 (stereo not drawn),645,-8.6% (inactive),2.8% (inactive),77.7%,-59.6% (inactive),103%,-0.626 (inactive),2.3e-06 (inactive),0.00652 (inactive),1.34% (inactive),38.4% (inactive)
COc1ccc(-n2c(Cc3cccn3C)nnc2SCC(=O)NCC2CCCO2)cc1 (stereo not drawn),846,1.8% (inactive),21.3% (inactive),103%,-182% (inactive),130%,-0.56 (inactive),-3.5e-05 (inactive),0.00701 (inactive),8.65% (inactive),32% (inactive)
COC(=O)CNC(=O)COC(=O)c1cc(Cl)cc(Cl)c1N,473,4.7% (inactive),-2% (inactive),112%,-81.4% (inactive),123%,-0.41 (inactive),1.6e-05 (inactive),0.0054 (inactive),-8.86% (inactive),3.33% (inactive)
Cn1nnnc1SCc1cn2cccnc2n1,227,0.3% (inactive),9.5% (inactive),97.2%,-25.9% (inactive),117%,-0.106 (inactive),2.9e-05 (inactive),0.00615 (inactive),9.85% (inactive),9.08% (inactive)
CCOC(=O)N1CCC(NC(=O)c2ccc3c(c2)sc2nc(-c4cccc(OC)c4)cn23)CC1,415,8% (inactive),8.8% (inactive),93.6%,-3.7% (inactive),108%,-0.485 (inactive),-2.7e-05 (inactive),0.00825 (inactive),-22.7% (inactive),-70.4% (inactive)
CCOC(=O)N1CCC(NC(=O)CSCc2nc(-c3cccc(OC)c3)oc2C)CC1,292,4.4% (inactive),-9% (inactive),94.6%,-30.2% (inactive),124%,-0.498 (inactive),-5.4e-05 (inactive),0.00445 (inactive),9% (inactive),-6.15% (inactive)
